Assay outcomes deposited in PubChem by several laboratories.
A selection: hits, their analogues and other compounds. The true share with any hit is near 1.5%.
ABHD5-PLIN5 inh = ABHD5-PLIN5 protein interaction inhibition | inhibition, % at 4 µM | AID 602281 | Split G. princeps luciferase complementation, luminescence, 4 h | actives 0.78% (n = 360,000);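 active = inhibition above the mean inhibition across every tested compound plus 3 SD, cut at about 22% in these data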
TLR9-MyD88 inh = blocks human TLR9 binding to MyD88; actives 0.21% (n = 340,000); inhibition, % at 4.98 µM; AID 504734; CHO BLA complementation TLR9-MyD88, CCF4 FRET ratio;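 active = inhibition above the mean over all tested compounds plus 3 SD, cut at about 21% in these data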
NOD2 RIPK2 PPI = inhibitors of human NOD2-RIPK2 interaction | CHO BLA complementation NOD2-RIPK2, CCF4 ratio | inhibition, % at 4.98 µM | actives 0.38% (n = 360,000); in the data active = inhibition above about 21%
Target sequence (O43353 whole entry, looked up): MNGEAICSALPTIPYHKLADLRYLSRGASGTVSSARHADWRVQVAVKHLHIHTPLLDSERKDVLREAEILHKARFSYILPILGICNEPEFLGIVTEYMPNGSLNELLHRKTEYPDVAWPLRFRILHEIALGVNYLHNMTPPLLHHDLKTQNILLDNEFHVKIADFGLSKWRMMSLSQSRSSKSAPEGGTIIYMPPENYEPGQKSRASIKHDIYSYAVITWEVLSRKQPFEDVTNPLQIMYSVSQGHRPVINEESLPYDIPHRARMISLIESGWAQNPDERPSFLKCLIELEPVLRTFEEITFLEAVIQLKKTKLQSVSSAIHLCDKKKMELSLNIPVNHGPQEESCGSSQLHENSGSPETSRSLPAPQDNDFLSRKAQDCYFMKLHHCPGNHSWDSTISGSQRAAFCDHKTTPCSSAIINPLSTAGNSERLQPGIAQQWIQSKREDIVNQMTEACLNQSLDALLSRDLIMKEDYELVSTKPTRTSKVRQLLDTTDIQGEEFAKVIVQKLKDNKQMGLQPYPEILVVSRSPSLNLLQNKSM
TLR4-MyD88 BLA = inhibitors of human TLR4-MyD88 binding; O00206+Q99836; HeLa CL3-4 TLR4/MyD88 BLA complementation, FRET ratio; inhibition, % at 8.4 µM; actives 0.18% (n = 200,000); AID 861; in the data active = inhibition above about 25%
NTR1 ag = NTR1 (human) agonism; actives 0.17% (n = 330,000); activation, % at 20 µM; NTR1-U2OS beta-arrestin-GFP spot imaging, agonist mode;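 active = activation at or above 40% of the spot to cytoplasm intensity ratio, with at least 20 cells analyzed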
B2AR ag = agonists of human beta-2 adrenergic receptor inducing internalization; AID 504454; P07550; actives 0.43% (n = 340,000); Am2.2-beta2AR cells, FAP receptor internalization, flow cytometry; response, % (concentration not given with the values);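 active = response above a set limit, near 3 SD of response in nonfluorescent compounds, cut at about 42% in these data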
Beta2AR ag CP1 = activates human beta-2 adrenergic receptor; shares compounds with B2AR ag; Am2.2-beta2AR cells, FAP surface receptor, flow cytometry; hits give low values; percent response (surface receptor), % at 10 µM; actives 25% (n = 1,100); AID 540358;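 active = surface receptor percent response at or below 58%, roughly 3 SD from nonfluorescent compounds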
B2AR FAP counter = counter-screen for beta-2AR agonists: fluorescence in Am2.2 cells; calls only at 10 µM; 1,100 tested, under 10 active; AID 588765; shares compounds with B2AR ag; FAP fluorogen flow cytometry, fluorescence counterscreen; hits give low values;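 active = percent response below a set limit in fluorescence channel 1 and below 50% in channel 8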
Hits are given with their value; – = inactive; · = no result given.

SMILES	ABHD5-PLIN5 inh	TLR9-MyD88 inh	NOD2 RIPK2 PPI	TLR4-MyD88 BLA	NTR1 ag	B2AR ag	Beta2AR ag CP1	B2AR FAP counter
COc1ccccc1CCC(=O)Nc1ccc2c(c1)c(=O)n(C)n2C	–	·	–	·	·	·	·	·
C=CCn1c(SCc2ccc(F)cc2)nnc1-c1sc2nc(C)cc(C)c2c1N	–	·	–	·	–	109	28	–
CCCCN(CC)CCNC(=O)Cn1cc2c(n1)-c1c(oc(C(=O)N3CCCC3)c1C)CC2	–	–	–	·	–	–	·	·
Cc1cccc(NC(=O)N2CCC(C(=O)c3ccc(F)cc3)CC2)c1	–	–	–	·	–	75	–	–
COc1ncnc2c1oc1nc(C)c3c(c12)CC(C)(C)OC3	–	·	–	·	–	–	–	–
Cc1cc(S(=O)(=O)N2CCCCC2)ccc1OCC(=O)Nc1ccccc1	–	–	–	·	–	–	–	–
OC(CC(O)c1ccccc1)c1ccccc1 (centres undefined)	–	–	–	·	·	–	·	·
Cc1ccc(OCc2cc(C(=O)NCc3ccc(OC(F)(F)F)cc3)no2)cn1	–	–	–	·	–	52	40	–
Cc1ccc(-c2nn(-c3ccccc3)cc2C(=O)O)o1	·	·	·	–	–	·	·	·
CNC[C@H](NC[C@@H](NCCCc1ccccc1)c1ccccc1)[C@H](C)O	–	–	–	·	–	55	–	–
C/C=C/c1cccc(-c2nc(C(=O)NC3Cc4ccccc4C3)cc3c2[C@@H](CCO)N(C(C)=O)C3)c1	–	·	–	·	·	·	·	·
Cc1cccc2nc(COc3ccc4ccccc4c3Br)cn12	–	–	–	·	–	97.6	26.4	–
O=C(NC1CCCC1)C(c1ccccc1)n1c(-c2ccc3c(c2)CCO3)nc2ccccc21 (centres undefined)	–	·	–	·	·	·	·	·
OCc1ccccc1-c1ccc2nncn2c1	–	·	–	·	·	·	·	·
COCCCn1c(=N)c(C(=O)NCc2ccc3c(c2)OCO3)cc2c(=O)n3ccccc3nc21	–	–	–	–	–	–	·	·
COc1ccccc1Nc1nc(NCc2ccco2)c2ccccc2n1	–	·	–	·	–	–	–	–
O=C(c1ccc(F)cc1)N1CCC(C(=O)N2CCN(S(=O)(=O)c3cccc(F)c3)CC2)CC1	–	–	–	·	–	–	·	·
COc1ccc(/C(O)=C2\C(=O)C(=O)N(c3cc(C)on3)C2c2ccccc2OC)cc1 (centres undefined)	–	–	–	–	–	50	–	–
O=C(NNC(=O)c1csc(-c2cccs2)n1)c1ccc(Cl)cc1	–	·	–	·	·	·	·	·
C[C@@H]1CC[C@H](Cc2ccc(-n3cccc3)cc2)N1C(=O)OC(C)(C)C	–	–	–	·	·	·	–	–
COc1cccc(-c2noc(-c3cccs3)n2)c1	–	–	–	–	–	–	·	·
CCCN(CC(=O)Nc1ccccc1C)C(=O)C1CCN(S(=O)(=O)c2ccc(C)c(C)c2)CC1	–	–	–	·	·	·	·	·
CCCCCCCCN1C(=O)[C@H](CC(=O)NCCC(C)C)C[C@@]2(C(=O)OCC)CCC=C12	–	·	–	·	·	·	·	·
N#C/C(=C/c1ccc(-c2ccc(S(N)(=O)=O)cc2)o1)C(=O)Nc1ccccc1	–	–	–	–	–	–	·	·
O=C1OCCN1C(=O)[C@H]1[C@H](c2ccc(Cl)cc2)C(c2ccccc2)=NN1c1ccccc1	–	–	–	·	–	–	·	·
SMILES	ABHD5-PLIN5 inh	TLR9-MyD88 inh	NOD2 RIPK2 PPI	TLR4-MyD88 BLA	NTR1 ag	B2AR ag	Beta2AR ag CP1	B2AR FAP counter
CN(c1ccccc1)S(=O)(=O)c1cccc(C(=O)Nc2cccc(C(=O)NC3CC3)c2)c1	–	–	–	·	–	51	13	–
Cc1ccc(CNC(=O)Nc2nnc([C@@H]3C[C@H](O)[C@@H](CO)O3)s2)cc1	–	·	–	·	·	·	·	·
O=S(=O)(Nc1ccc(-c2nnc(SCc3ccc(Cl)cc3)o2)cc1)c1ccccc1	–	–	–	–	–	43	–	–
CCC(C)(C)c1ccc(OCCCC[n+]2cccc(C)c2C)c(C(C)(C)CC)c1	–	–	–	·	–	55.5	–	–
Cc1ccc(OCc2cc(C(=O)NCc3cnn(-c4cccc(F)c4)c3)no2)cn1	–	–	–	·	–	97	16	–
COc1ccc(C=NNC(=O)CCCCC(=O)NN=Cc2ccc(OC)cc2)cc1	–	–	–	·	·	–	·	·
NC(=O)CC(NC(=O)c1ccccc1)c1ccc(NCCCN2CCCC2=O)c([N+](=O)[O-])c1 (centres undefined)	–	–	–	·	–	90.1	36.3	–
COc1ccc(/C=C/C(=O)c2ccccc2)c(OC)c1	–	–	–	–	–	–	·	·
CCN1CCc2c(sc(NC(=O)Cc3ccccc3)c2C(N)=O)C1	–	–	–	·	–	–	·	·
COc1ccc(C(CCNCc2ccc(OC(C)C)cc2)c2ccccc2OC)cc1 (centres undefined)	–	–	–	·	–	–	54.1	–
OC(CNCc1ccccc1)c1ccccc1 (centres undefined)	–	–	–	·	–	–	–	–
CCN(CC)CCNC(=O)c1cc(-c2cccnc2)nc2ccc(S(=O)(=O)N3CCC(C)CC3)cc12	–	–	–	·	–	–	–	–
CCCNC(=O)C1(C)CCCN(Cc2csc(-c3ccccc3)n2)C1 (centres undefined)	–	·	–	·	·	·	·	·
O=C(c1ccc(OC2CCN(Cc3cccc(OCCO)c3)CC2)cc1)N1CCCC1	–	–	–	·	–	–	–	–
O=C(c1cccc(OC2CCN(Cc3cccc(OCCO)c3)CC2)c1)N1CCCC1	–	–	–	·	–	–	·	·
CCC1CCCCN1CCCNC(=O)c1ccc(/C=C2/Sc3ccccc3NC2=O)cc1 (centres undefined)	–	–	–	·	–	43.9	–	–
Cc1ccc(C(=O)NCc2ccc3c(c2)OCO3)c(Cl)c1	–	–	–	·	·	·	·	·
NC(=O)CC(NC(=O)Cc1ccc(Cl)cc1)c1ccc(NCCCN2CCCC2=O)c([N+](=O)[O-])c1 (centres undefined)	–	–	–	·	–	–	–	–
CNc1ccc(-c2ccccc2OC)cn1	–	·	–	·	·	·	·	·
Cc1cccc(C)c1-n1nnnc1C1(C)CCC(=O)N1CC(F)(F)F (centres undefined)	–	·	–	·	·	·	·	·
Cc1ccc(CNC(=O)CCCc2c[nH]c3ccccc23)cc1	–	–	–	·	–	52	–	–
COc1ccc(/C=C2/C(=O)ON=C2C)cc1Br	–	–	–	·	–	–	·	·
CCC(NC(C)C)C(O)c1ccc(O)c(O)c1 (centres undefined)	–	–	–	–	–	–	42	–
CCOC(=O)C1=C[C@@H](C(C)C)N(S(=O)(=O)c2ccc(C)cc2)[C@H]1c1ccccc1F	–	·	–	·	·	·	·	·
COc1ccc([N+](=O)[O-])cc1CN1CCN(c2ncc(Cc3ccccc3)cn2)CC1	–	·	–	·	·	·	·	·
C=CCn1c(-c2ccc(Cl)cc2)c[nH]c1=S	–	–	–	–	–	·	–	–
Cc1cc(C)c2c(c1)C(=O)/C(=C/c1ccc(C(=O)O)cc1)CC2	–	–	–	·	–	·	·	·
CN(CCc1ccccc1)C(=O)c1ccc(NC(=O)Cc2cccc(NC(=O)C3CCN(C(=O)c4ccccc4)CC3)c2)cc1	–	–	–	·	·	–	·	·
